According to PubChem BioAssay AID504690 (Sanford-Burnham Center for Chemical Genomics, 2011):
Out of some 350,000 compounds screened, about 2,700 (0.77%) were called active. What follows is part of a selection rich in actives, with near analogues and random picks from the rest. A number with no mark means an inactive call.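 The calls were made as follows: active = inhibition reaching at least a set limit at 20 µM in the primary screen (cut at about 59% in these data); inactive = the rest.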

test system: glucose-6-phosphate dehydrogenase-6-phosphogluconolactonase (Plasmodium falciparum 3D7); assay: PfG6PD enzyme inhibitors, primary screen, biochemical, fluorescence intensity, uHTS (AID 504690); details: PfGluPho enzyme, NADPH resazurin-diaphorase fluorescence; at 20 µM; stronger effect = higher value;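 also: 0% = DMSO wells with substrate and 100% = DMSO wells lacking glucose-6-phosphate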

| Compound | inhibition |
| --- | --- |
| CCCCNS(=O)(=O)c1ccc(S(=O)(=O)n2cnc3ccccc32)cc1 | -0.9% |
| O=C(Nc1ccc2ccccc2c1[N+](=O)[O-])c1ccccc1 | 33.8% |
| O=C(Nc1ccc(N2CCN(C(=O)c3ccccc3)CC2)c(Cl)c1)c1cccnc1 | 17.8% |
| CC1CCC(CN2CCN=C2N(C)C)CC1 (stereo not drawn) | -9.19% |
| Cc1ccc(OCCOCCOc2ccc(Br)cc2/C=N\NC(=O)c2ccncc2)cc1 | 40.5% |
| COc1ccc(C(=O)Nc2ccccc2C(=O)N/N=C/c2ccc(O)c(OC)c2)cc1 | 63.8% (active) |
| Cc1csc(=O)n1CC(=O)Nc1ccc(S(C)(=O)=O)cc1 | 1.5% |
| COc1ccccc1N1CCN(c2nc(C)cc(=O)[nH]2)CC1 | 15.1% |
| C[n+]1cccc(C(=O)O)c1 | -8.19% |
| CCOC(=O)Cn1c2c(c(-c3ccccc3OC)cc1=O)CCCC2 | 10.3% |
| O=C(Nc1cccc(Cl)c1)c1cc(S(=O)(=O)N2CCCCC2)c[nH]1 | -8.02% |
| COc1ccc(CCC(=O)N2CCN(S(=O)(=O)c3ccc(OC)cc3)CC2)cc1 | -10.5% |
| COC(=O)c1c(C)[nH]c(C)c1-c1ccc([N+](=O)[O-])cc1 | -17.8% |
| COC(=O)/C=C\C(=O)Nc1cccc([N+](=O)[O-])c1 | 45.2% |
| O=S(=O)(NC1CC1)c1ccc(F)c(F)c1 | 1.75% |
| COc1ccccc1CNC(=O)COn1nnc2ccc(S(=O)(=O)N3CCOCC3)cc21 | -5.31% |
| O=C(COc1ccccc1)Nc1ccc(C(=O)N2CCCC2)cc1 | -12.5% |
| COc1ccc(NC(=O)COC(=O)CNC(=O)C2CCCCC2)cc1 | -2.97% |
| Cn1c(SCC(=O)Nc2ccc(Br)cc2F)nnc1-c1ccco1 | -4.98% |
| COc1ccc(-c2nn(-c3ccccc3)cc2C(=O)Nc2nccs2)cc1OC | 32.2% |
| CN1CCN(c2nc(Nc3ccc(O)cc3)nc3ccccc23)CC1 | 3.52% |
| CCOc1ccc(-n2c(N)c(C(=O)NCC3CCCO3)sc2=S)cc1 (stereo not drawn) | 67.6% (active) |
| O=C(O)C(=Cc1ccc([N+](=O)[O-])cc1)CCc1ccccc1 | -27.5% |
| COc1cccc(C(=O)Nc2nnc(S(=O)(=O)N3CCOCC3)s2)c1 | 97.7% (active) |

| Compound | inhibition |
| --- | --- |
| O=C(COC(=O)Cc1ccc(F)cc1)Nc1cc(S(=O)(=O)N2CCOCC2)ccc1N1CCCC1 | -0.28% |
| CC(=O)N(C)c1ccc(NC(=O)Nc2cccc3ccccc23)cc1 | -6.82% |
| Cc1cccc(OCC(=O)NCC(=O)N/N=C/c2ccc(N(C)C)cc2)c1 | 17.1% |
| O=C(COC(=O)c1ccc([N+](=O)[O-])o1)NC12CC3CC(CC(C3)C1)C2 | 23.2% |
| O=C(Nc1ncccc1O)c1ccc(C(=O)c2ccccc2)cc1 | -5.63% |
| O=C(O)/C=C\C(=O)Nc1ccc(OCc2ccccc2)cc1 | -24.5% |
| CCN(C(=O)CSc1nnc(-c2ccncc2)o1)c1ccccc1 | -2.03% |
| Cc1cc(C(C)(C)C)cc(C)c1N | 12.1% |
| CN1CCN(CCCCOc2ccccc2-c2ccccc2)CC1 | 5.8% |
| O=C1CC(C(F)(F)C(F)(F)C(F)(F)C(F)(F)F)=Nc2ccccc2N1 | 6.19% |
| O=C(NCCN=C1NS(=O)(=O)c2ccccc21)c1ccc(S(=O)(=O)N2CCOCC2)cc1 | 4.66% |
| Cc1ccc(N(C(=O)CC2NC(=O)NC2=O)C2(C(=O)NC3CCCC3)CCCCC2)cc1 (stereo not drawn) | 2.93% |
| COCCNC(=S)Nc1cc(S(=O)(=O)N2CCOCC2)ccc1N1CCCCC1 | 76.4% (active) |
| CCn1nc(NC(=O)c2ccco2)c2cc3ccc(C)cc3nc21 | 6.85% |
| Cc1ccc(NCc2n[nH]c(=S)n2-c2ccccc2)cc1Cl | 17.7% |
| O=C(Oc1c(-c2ccco2)oc2ccccc2c1=O)c1cccnc1 | -16.3% |
| COc1ccc2cc(-c3[nH]ncc3CNCCn3nc(C)cc3C)ccc2c1 | -4.25% |
| Cc1ccccc1Nc1c([N+](=O)[O-])ccc2nonc12 | -0.06% |
| OCC[C@H]1C[C@H](O)[C@@H](O)[C@]2(Cc3ccccc3CO2)O1 | 0.59% |
| CCOc1ccc(S(=O)(=O)N2CCN(C(=S)NCC3CCCO3)CC2)cc1 (stereo not drawn) | 8.65% |
| O=C(Nc1cccc(S(=O)(=O)N2CCCCC2)c1)c1cncc(Br)c1 | 9.89% |
| CC(=O)c1cccc(NC(=O)COc2ccc(S(=O)(=O)N3CCOCC3)cc2)c1 | 3.48% |
| CCCC[C@H]1COCCS(=O)(=O)N1Cc1cccc(Cl)c1 | 14% |
| O=C(CSc1nnc(SCc2ccc(Cl)cc2)s1)N/N=C/c1ccccc1Cl | 75.1% (active) |

| Compound | inhibition |
| --- | --- |
| C/C=C/c1ccc(OCC(=O)OCC(=O)Nc2c(C)nn(-c3ccccc3)c2C)c(OC)c1 | -4.73% |
| CCOC(=O)c1cc2c(=O)n3ccccc3nc2n(CC(C)C)c1=NC(=O)c1c(-c2c(F)cccc2Cl)noc1C | 10.9% |
| S=c1[nH]nc(-c2cc(-c3ccccc3)n[nH]2)n1/N=C/c1c2ccccc2cc2ccccc12 | 59.1% (active) |
| COCCN1C=C2C(=O)C(C)(OC(=O)C3CCCC3)C(=O)C=C2C=C1c1ccsc1 (stereo not drawn) | 72.5% (active) |
| Clc1ccc(Nc2ccc3ccccc3n2)cc1 | 31.9% |
| CCOC(=O)C1C(=O)OC2(CCCC2)C1C(=O)OCC (stereo not drawn) | -2.05% |
| CN(C)S(=O)(=O)c1ccc(Cl)c(NC(=O)COC(=O)CC(NC(N)=O)c2ccc(Cl)cc2)c1 (stereo not drawn) | -3.62% |
| COc1ccc(C(=O)NCc2nnc(SCCOc3ccccc3)n2C)cc1 | -13% |
| O=C(C1CC(=O)N(C2CCCCC2)C1)N1CCN(c2ccccc2)CC1 (stereo not drawn) | 1.77% |
| CCc1cc(C(N)=O)c(NC(=O)c2ccc(OC)cc2)s1 | 63.8% (active) |
| CC(=O)N1CC[n+]2c(-c3ccc([N+](=O)[O-])cc3)csc21 | 60.6% (active) |
| CC(C)[C@H](NC(=O)N1CCn2c1nc1ccccc12)C(=O)NCc1ccc2c(c1)OCO2 | 20.7% |
| C#CCOCCOCCOCCNc1nc(N2CCN(C(=O)CCCCCCCCCCNC(=O)Cn3cc(CCCCCN)nn3)CC2)nc(N2CCN(C(=O)CCCCCCCCCCNC(=O)[C@H](CO)n3cc(CCCSC)nn3)CC2)n1 | 60% (active) |
| O=C1C=CC(=O)N1c1ccc(N2CCCCC2)cc1 | 59.2% (active) |
| COc1ccc(OC)c(NC(=O)c2cccc(S(=O)(=O)N3CCN(C(C)=O)CC3)c2)c1 | -11.9% |
| O=C(CN(CC1CCCO1)C(=O)CNS(=O)(=O)c1ccc(F)cc1)NCc1ccco1 (stereo not drawn) | 9.81% |
| CCOc1ccccc1Nc1ccc2nonc2c1[N+](=O)[O-] | 77.2% (active) |
| CN(CCc1cnn(C)c1)Cc1cn(C)nc1-c1ccccc1F | -8.15% |
| COc1ccc(NC(=O)COC(=O)C2COc3ccccc3O2)cc1 (stereo not drawn) | -2.2% |
| COc1ccc2c(c1)c(=Cc1ccc(N(C)C)cc1)c1cc(-c3ccccc3)[n+](C)n12 | 70% (active) |
| Cn1c(CCC(=O)OCC(=O)NCc2ccccc2Cl)nc(=O)c2ccccc21 | 60.9% (active) |
| O=C(Nc1ccc(-c2cscn2)cc1)C1CCCN(Cc2ccc(CO)o2)C1 (stereo not drawn) | -2.34% |
| O=C(NCCc1ccccc1)C(=O)NCC1OCCN1S(=O)(=O)c1cccs1 (stereo not drawn) | -3.06% |
| O=C(CCn1nnc2ccccc21)OCC(=O)c1ccc([N+](=O)[O-])cc1 | 59.2% (active) |

| Compound | inhibition |
| --- | --- |
| CC1=CC(C)(C)Nc2ccc(OC(=O)CN3C(=O)C4CCCCC4C3=O)cc21 (stereo not drawn) | 70.6% (active) |
| COc1ccc(Cl)cc1NC(=O)CCS(=O)(=O)c1ccc(Br)cc1 | 43% |
| CCOC(=O)c1sc(NC(=O)CSc2nc(C)cc(C(F)(F)F)n2)c(C#N)c1C | 60.4% (active) |
| O=S(=O)(Nc1cccc(Oc2ccc(Cl)cc2)n1)c1ccc(F)cc1 | -6% |
| O=c1[nH]nc(Cc2ccccn2)c2ccccc12 | 1.12% |
| CN(C(=O)c1cccc(NC(=O)Cc2cccc(NC(=O)C3CCCN(C(=O)C4CC4)C3)c2)c1)C1CCC1 (stereo not drawn) | 13.5% |
| Fc1ccc(OCc2nn3c(Cn4nnc5ccccc54)nnc3s2)cc1 | 57.3% |
| O=C(Cc1ccccc1)N/N=C/c1ccc(Cl)cc1Cl | 8.79% |
| O=C(COC(=O)Cc1ccc(Cl)cc1Cl)NCc1ccco1 | -17.6% |
| Cc1cc(-c2n[nH]c(=S)n2/N=C/C(Br)=C/c2ccccc2)n[nH]1 | 23.4% |
| Oc1[nH]c2ccccc2c1N=Nc1c(F)c(F)c(F)c(F)c1F | 0.03% |
| O=[N+]([O-])c1ccc(N2CCN(c3ccc(O)cc3)CC2)c(Cl)c1 | 61.5% (active) |
| CN(C)N(C)C(=O)C(O)(c1ccccc1)c1ccccc1 | -19.5% |
| Cc1ccc(OCC(=O)Nc2ccccc2Sc2ccc(Cl)cc2)c([N+](=O)[O-])n1 | 99.2% (active) |
| S=C(Nc1cccnc1)Nc1ccccn1 | 7.51% |
| Cn1c(-c2sccc2OCc2cccc(C(F)(F)F)c2)n[nH]c1=S | 65.3% (active) |
| O=C(c1cccnc1)N1CCN(S(=O)(=O)c2cccs2)CC1 | -17.9% |
| CN(C)CCCNC(=S)N1CCN(c2nc(-c3ccccc3)cs2)CC1 | 7.81% |
| Cc1noc(C)c1C(=O)OC(C)C(=O)Nc1ccc2c(c1)OCO2 (stereo not drawn) | 7.92% |
| FC(F)(F)c1ccc2c3n(nc2c1)CCN=C3c1ccc(Cl)cc1 | 21.6% |
| CCOC(OCC)c1ccc(/C=C\c2nccc(N)n2)cc1 | 5.93% |
